Data on three molecules can be found in PubChem BioAssay (EPA / NIEHS).

For assay [1], the target named is Myc proto-oncogene protein (Homo sapiens) (UniProt P01106). Put plainly: ATG_Myc_CIS: Attagene CIS-FACTORIAL HepG2 Assay for human Myelocytomatosis (Myc) Proto-Oncogene Transcription Factor (AID 2282990). As to conditions: HepG2, Attagene cis-reporter transcription factor activity; actives raise or lower the signal. In short, it runs like this: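 HepG2, transient MRTU transfection (cis promoters, endogenous TFs); 24 h dosing; TriZol RNA → oligo(dT) RT → PCR → 6-FAM primer extension → HpaI cut → CE. Bidirectional fit vs DMSO.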
Sequence of Myc proto-oncogene protein (Homo sapiens) (P01106 whole entry, looked up): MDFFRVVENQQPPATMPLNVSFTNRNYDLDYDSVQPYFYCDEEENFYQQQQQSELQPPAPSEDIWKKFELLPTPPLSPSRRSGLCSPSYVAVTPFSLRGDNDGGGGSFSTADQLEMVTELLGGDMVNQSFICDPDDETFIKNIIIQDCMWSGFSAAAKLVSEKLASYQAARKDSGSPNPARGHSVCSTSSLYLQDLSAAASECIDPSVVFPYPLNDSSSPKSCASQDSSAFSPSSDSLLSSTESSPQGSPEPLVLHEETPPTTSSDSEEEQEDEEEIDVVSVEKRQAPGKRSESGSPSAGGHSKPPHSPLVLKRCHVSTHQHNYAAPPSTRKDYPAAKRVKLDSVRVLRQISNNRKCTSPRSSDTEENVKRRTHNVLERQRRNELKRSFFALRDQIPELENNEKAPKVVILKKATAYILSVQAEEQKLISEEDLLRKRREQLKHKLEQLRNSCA

The nature of assay [2]: ATG_NF_kB_CIS: Attagene CIS-FACTORIAL HepG2 Assay for human Nuclear Factor Kappa B (NF-kB) (AID 2282991). As to conditions: HepG2 Attagene cis-factorial NF-kB reporter mRNA; actives raise or lower the signal. Put shortly:
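Fluorescence of labelled RT-PCR products separated by capillary electrophoresis gives reporter mRNA levels from transfected HepG2 cells exposed 24 h; values are fitted in both directions relative to DMSO.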

Assay [3] is described as follows: ATG_NRF2_ARE_CIS: Attagene CIS-FACTORIAL HepG2 Assay for human Nuclear Factor Erythroid 2 Related Factor 2 (NFR2) response to Antioxidant Response Elements (ARE) (AID 2282992). As to conditions: HepG2 Attagene ARE/NRF2 reporter, transcription factor activity; actives raise or lower the signal. Put shortly: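 Multiplexed reporter mRNA profiling in HepG2 after a 24 h chemical exposure. Curves fitted in both directions relative to DMSO negative control.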

The nature of assay [4]: ATG_Oct_MLP_CIS: Attagene CIS-FACTORIAL HepG2 Assay for human Octamer-Binding Transcription Factor (Oct) (AID 2282993). As to conditions: HepG2 Attagene cis-factorial Oct reporter, mRNA; actives raise or lower the signal. In short, it runs like this:
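Cells of the HepG2 line express promoter-controlled reporter sequences whose mRNA levels, after 24 h treatment, are measured by RT-PCR and capillary electrophoresis. Increases and decreases are scored relative to DMSO.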

For assay [5], the target named is Cellular tumor antigen p53 (Homo sapiens) (UniProt P04637). Briefly: ATG_p53_CIS: Attagene CIS-FACTORIAL HepG2 Assay for human p53 Transcription Factor (AID 2282994). As to conditions: HepG2 p53 cis-element reporter, Attagene mRNA; actives raise or lower the signal. In short, it runs like this: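 Multiplexed reporter mRNA assay in human HepG2 liver cells; cis-regulated units report endogenous factor activity. Values come from bidirectional curve fitting against DMSO negative control after 24 h treatment.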
Sequence of Cellular tumor antigen p53 (Homo sapiens) (P04637 whole entry, looked up): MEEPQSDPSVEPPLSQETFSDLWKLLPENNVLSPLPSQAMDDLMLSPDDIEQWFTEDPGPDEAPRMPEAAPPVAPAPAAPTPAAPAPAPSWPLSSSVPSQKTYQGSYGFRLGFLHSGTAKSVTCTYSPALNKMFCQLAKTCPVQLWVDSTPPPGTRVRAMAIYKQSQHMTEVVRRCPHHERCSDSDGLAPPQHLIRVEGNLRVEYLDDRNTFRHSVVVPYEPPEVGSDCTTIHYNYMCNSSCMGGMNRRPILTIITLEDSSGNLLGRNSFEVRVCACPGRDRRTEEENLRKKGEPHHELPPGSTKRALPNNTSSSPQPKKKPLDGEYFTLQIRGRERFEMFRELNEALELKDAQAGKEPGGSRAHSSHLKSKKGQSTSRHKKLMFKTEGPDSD

The nature of assay [6]: BSK_3C_TissueFactor: BioMAP Diversity Plus: 3C Assay for Tissue Factor Biomarker Activity (AID 2282997). As to conditions: BioMAP 3C HUVEC, tissue factor biomarker readout; actives raise or lower the signal. In short, it runs like this:
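ELISA read-out of Tissue Factor levels on human umbilical vein endothelium collected 24 h after chemical dosing. Gain or loss of signal was fitted relative to DMSO.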

Assay [7] is described as follows: BSK_3C_uPAR: BioMAP Diversity Plus: 3C Assay for Urokinase-type plasminogen activator receptor (uPAR) Biomarker Activity (AID 2282998). As to conditions: BioMAP 3C HUVEC, uPAR biomarker ELISA; actives raise or lower the signal. In short, it runs like this: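 Endothelial primary cells of human umbilical vein origin received test chemical; 24 h later uPAR was assayed by ELISA. Fitting was bidirectional, DMSO as negative control.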
Background: In an ELISA, binding on a coated surface is turned into a signal by an enzyme label.

A short description of assay [8]: BSK_3C_VCAM1: BioMAP Diversity Plus: 3C Assay for Vascular cell adhesion molecule 1 (VCAM1) Biomarker Activity (AID 2282999). As to conditions: BioMAP 3C HUVEC, VCAM1 ELISA, cytokine-stimulated; actives raise or lower the signal. Put shortly:
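Endothelial cells from human umbilical vein are treated with test chemical. At 24 h, VCAM-1 is measured by ELISA, and responses in either direction are fitted relative to DMSO.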

Assay [9] can be described thus: BSK_4H_Eotaxin3: BioMAP Diversity Plus: 4H Assay for Eotaxin 3 Biomarker Activity (AID 2283000).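 For outcome: CCL26 protein level quantified by ELISA in parallel with SRB cytotoxicity check.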 As to conditions: primary human endothelial cells (HUVEC); actives raise or lower the signal. Put shortly: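 Chemicals were added to human umbilical vein endothelium cultures, and Eotaxin-3 was quantified by ELISA at 24 h. Values were derived by bidirectional fitting with DMSO serving as negative control and activity baseline.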

The target in assay [10] is human Peroxisome Proliferator-activated Receptor alpha (PPARa), PPARA (gene 5465) (UniProt Q07869). Put plainly: ATG_PPARa_TRANS: Attagene TRANS-FACTORIAL HepG2 Assay for human Peroxisome Proliferator-activated Receptor alpha (PPARa) (AID 2283001; active = hit-call score of the fitted dose curve at least 0.9, where 1 is the maximum;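 note: potency for gain of reporter signal over DMSO so agonist or activator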). Put shortly:
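Reporter transcripts from GAL4-UAS units in transfected HepG2 were quantified 24 h after dosing. Detection used reverse transcription, PCR, fluorescent primer extension and capillary electrophoresis, with DMSO as baseline.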

Assay [11] deals with human Peroxisome Proliferator-activated Receptor delta (PPARd), PPARD (gene 5467) (UniProt Q03181). Put plainly: ATG_PPARd_TRANS: Attagene TRANS-FACTORIAL HepG2 Assay for human Peroxisome Proliferator-activated Receptor delta (PPARd) (AID 2283002; active = hit-call score of the fitted dose curve at least 0.9, where 1 is the maximum). In short, it runs like this:
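Transient HepG2 transfection (multiple GAL4-UAS RTUs, chimeric receptor-Gal4); 24 h dosing; total RNA → oligo(dT) RT → PCR → 6-FAM primer extension → HpaI cut → CE. Positive direction vs DMSO.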

Read-out in assay [12]: Intercellular Adhesion Molecule 1 (ICAM1), ICAM1 (gene 3383)
Briefly: BSK_3C_ICAM1: BioMAP Diversity Plus: 3C Assay for Intercellular Adhesion Molecule 1 (ICAM1) Biomarker Activity (AID 2283003). As to conditions: primary human endothelial cells (HUVEC); actives raise or lower the signal. Put shortly: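 Primary human umbilical vein endothelial cells in the BioMAP 3C system were exposed to chemicals for 24 h, then ICAM-1 was quantified by ELISA. Activity was fitted bidirectionally against the DMSO negative control baseline.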

In assay [13] the target is Retinoic acid receptor alpha (Homo sapiens) (UniProt P10276). Put plainly: ATG_RARa_TRANS: Attagene TRANS-FACTORIAL HepG2 Assay for human Retinoic Acid Receptor alpha (RARa) (AID 2283005; active = hit-call score of the fitted dose curve at least 0.9, where 1 is the maximum). Put shortly:
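Reporter transcripts, measured by RT-PCR with fluorescent labeling and capillary electrophoresis after 24 h dosing, reflect activity of an exogenous human RARa–GAL4 fusion in transiently transfected HepG2. Fitted for increase relative to DMSO.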

Assay [14] in a line: BSK_3C_Proliferation: Cell Proliferation Assessment in the BioMAP Diversity Plus: 3C Assay (AID 2283006).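 For AC50: potency may reflect either rise or fall in cell number versus DMSO.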 As to conditions: primary human endothelial cells (HUVEC). In short, it runs like this: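 Human umbilical vein endothelial cells were grown sub-confluent and exposed to chemical for 48 h, then fixed with 10% TCA and stained with 0.1% sulforhodamine B; absorbance at 560 nm gave relative cell number, fitted bidirectionally against DMSO baseline.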

For assay [15], the target named is Peroxisome proliferator-activated receptor gamma (Homo sapiens) (UniProt P37231). Briefly: ATG_PPARg_TRANS: Attagene TRANS-FACTORIAL HepG2 Assay for human Peroxisome Proliferator-activated Receptor-gamma (PPARg) (AID 2283007; active = hit-call score of the fitted dose curve at least 0.9, where 1 is the maximum). In short, it runs like this:
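Twenty-four hours after chemical dosing of transiently transfected HepG2 cells, isolated RNA was converted to cDNA, reporter sequences amplified and 6-FAM-labelled, then HpaI-digested and analysed by capillary electrophoresis. Signal increase against DMSO was fitted.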

Assay [16] concerns the target Nuclear receptor subfamily 1 group I member 2 (Homo sapiens) (UniProt O75469). Put plainly: ATG_PXR_TRANS: Attagene TRANS-FACTORIAL HepG2 Assay for human Pregnane X Receptor (PXR) (AID 2283008; active = hit-call score of the fitted dose curve at least 0.9, where 1 is the maximum). In short, it runs like this:
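Measures mRNA induction of a GAL4-UAS-driven reporter in human HepG2 cells transiently expressing PXR fused to Gal4, following 24 h treatment. DMSO served as negative control and baseline.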

The target in assay [17] is human Retinoic Acid Receptor gamma (RARg), RARG (gene 5916) (UniProt P13631). Put plainly: ATG_RARg_TRANS: Attagene TRANS-FACTORIAL HepG2 Assay for human Retinoic Acid Receptor gamma (RARg) (AID 2283009; active = hit-call score of the fitted dose curve at least 0.9, where 1 is the maximum). In short, it runs like this: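 HepG2 cells transiently transfected with multiplexed reporter units expressing chimeric RARg-GAL4 and GAL4-UAS-driven reporters; 24 h compound exposure. Reporter mRNA quantified by RT-PCR with fluorescent labelling and capillary electrophoresis; gain-of-signal fitted relative to DMSO baseline.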
Sequence of human Retinoic Acid Receptor gamma (RARg), RARG (gene 5916) (P13631 whole entry, looked up, the tested form may be a part): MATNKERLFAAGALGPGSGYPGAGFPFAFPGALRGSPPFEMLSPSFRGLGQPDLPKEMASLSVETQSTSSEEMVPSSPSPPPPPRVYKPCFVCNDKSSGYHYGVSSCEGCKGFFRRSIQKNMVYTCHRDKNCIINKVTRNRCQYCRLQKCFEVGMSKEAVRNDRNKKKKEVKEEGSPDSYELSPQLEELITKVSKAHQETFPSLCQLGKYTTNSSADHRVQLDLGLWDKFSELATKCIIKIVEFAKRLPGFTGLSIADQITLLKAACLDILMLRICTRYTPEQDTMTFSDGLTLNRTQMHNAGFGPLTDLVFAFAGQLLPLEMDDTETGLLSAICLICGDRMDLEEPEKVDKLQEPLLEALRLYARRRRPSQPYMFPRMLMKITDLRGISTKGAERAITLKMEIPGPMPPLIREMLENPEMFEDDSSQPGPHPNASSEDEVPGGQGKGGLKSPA

Assay [18] deals with human RAR-related Orphan Receptor beta (RORb), RORB (gene 6096) (UniProt Q92753). Briefly: ATG_RORb_TRANS: Attagene TRANS-FACTORIAL HepG2 Assay for human RAR-related Orphan Receptor beta (RORb) (AID 2283010; active = hit-call score of the fitted dose curve at least 0.9, where 1 is the maximum). In short, it runs like this:
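HepG2 cells were transiently transfected with multiplexed GAL4-UAS reporter units expressing chimeric nuclear receptor–GAL4 proteins, then dosed for 24 h. Reporter mRNA was quantified by RT-PCR with fluorescent labelling and capillary electrophoresis; gain of signal was fitted relative to DMSO.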

In assay [19] the target is human RAR-related Orphan Receptor gamma (RORg), RORC (gene 6097) (UniProt P51449). Put plainly: ATG_RORg_TRANS: Attagene TRANS-FACTORIAL HepG2 Assay for human RAR-related Orphan Receptor gamma (RORg) (AID 2283011; active = hit-call score of the fitted dose curve at least 0.9, where 1 is the maximum). In short, it runs like this:
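First, HepG2 liver cells were transfected with GAL4-UAS-driven reporter constructs and the RORg-Gal4 fusion. Next, they were treated with chemical for 24 h. Finally, reporter mRNA was quantified by RT-PCR and capillary electrophoresis, with upward activity fitted against DMSO.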

In assay [20] the target is Retinoic acid receptor RXR-alpha (Homo sapiens) (UniProt P19793). Briefly: ATG_RXRa_TRANS: Attagene TRANS-FACTORIAL HepG2 Assay for human Retinoid X Receptor alpha (RXRa) (AID 2283012; active = hit-call score of the fitted dose curve at least 0.9, where 1 is the maximum). Put shortly: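 HepG2 cells transiently transfected with multiplexed GAL4-UAS reporter units and chimeric NR-GAL4 fusions, dosed 24 h. Reporter mRNA measured by RT-PCR, FAM labelling, HpaI digestion and capillary electrophoresis; gain-of-signal fitted relative to DMSO baseline.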
Sequence of Retinoic acid receptor RXR-alpha (Homo sapiens) (P19793 whole entry, looked up, the tested form may be a part): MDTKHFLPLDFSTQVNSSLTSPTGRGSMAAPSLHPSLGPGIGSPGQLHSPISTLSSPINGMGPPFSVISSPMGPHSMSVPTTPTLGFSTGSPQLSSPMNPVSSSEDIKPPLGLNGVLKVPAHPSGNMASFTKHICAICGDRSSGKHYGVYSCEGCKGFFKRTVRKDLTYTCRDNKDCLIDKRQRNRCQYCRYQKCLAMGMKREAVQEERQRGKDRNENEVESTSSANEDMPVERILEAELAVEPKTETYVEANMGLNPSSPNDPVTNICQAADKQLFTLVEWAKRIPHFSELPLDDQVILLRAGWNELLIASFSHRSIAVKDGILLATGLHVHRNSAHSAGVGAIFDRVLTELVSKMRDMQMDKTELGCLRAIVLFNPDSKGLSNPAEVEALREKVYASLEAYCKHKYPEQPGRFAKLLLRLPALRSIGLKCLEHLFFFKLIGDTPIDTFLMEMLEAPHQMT

Molecules are shown by their SMILES. “And” between values parts separate entries of the source, which are not always exact repeats. Equal entries are not always repeated. Inconclusive results are not listed. A structure can be active in one record and inactive in another. The source made the active and inactive calls. Rule for the calls, unless noted: active = hit-call score of the fitted dose curve at least 0.9, where 1 is the maximum; inactive = score below 0.9.

Sequence of Peroxisome proliferator-activated receptor gamma (Homo sapiens) (P37231 whole entry, looked up): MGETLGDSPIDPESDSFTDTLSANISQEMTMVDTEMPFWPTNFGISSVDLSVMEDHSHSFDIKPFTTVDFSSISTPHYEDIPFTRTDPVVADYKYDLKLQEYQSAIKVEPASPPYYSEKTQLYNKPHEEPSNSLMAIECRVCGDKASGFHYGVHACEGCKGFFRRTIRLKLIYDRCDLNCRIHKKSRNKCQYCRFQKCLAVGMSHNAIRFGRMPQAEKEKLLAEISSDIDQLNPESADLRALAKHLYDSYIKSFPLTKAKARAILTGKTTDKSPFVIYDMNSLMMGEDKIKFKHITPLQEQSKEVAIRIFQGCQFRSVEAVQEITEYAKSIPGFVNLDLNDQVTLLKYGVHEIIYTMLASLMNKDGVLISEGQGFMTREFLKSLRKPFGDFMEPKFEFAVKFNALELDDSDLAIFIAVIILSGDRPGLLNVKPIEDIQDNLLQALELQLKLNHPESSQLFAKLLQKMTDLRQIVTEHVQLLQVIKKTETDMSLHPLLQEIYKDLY
Sequence of human Peroxisome Proliferator-activated Receptor alpha (PPARa), PPARA (gene 5465) (Q07869 whole entry, looked up, the tested form may be a part): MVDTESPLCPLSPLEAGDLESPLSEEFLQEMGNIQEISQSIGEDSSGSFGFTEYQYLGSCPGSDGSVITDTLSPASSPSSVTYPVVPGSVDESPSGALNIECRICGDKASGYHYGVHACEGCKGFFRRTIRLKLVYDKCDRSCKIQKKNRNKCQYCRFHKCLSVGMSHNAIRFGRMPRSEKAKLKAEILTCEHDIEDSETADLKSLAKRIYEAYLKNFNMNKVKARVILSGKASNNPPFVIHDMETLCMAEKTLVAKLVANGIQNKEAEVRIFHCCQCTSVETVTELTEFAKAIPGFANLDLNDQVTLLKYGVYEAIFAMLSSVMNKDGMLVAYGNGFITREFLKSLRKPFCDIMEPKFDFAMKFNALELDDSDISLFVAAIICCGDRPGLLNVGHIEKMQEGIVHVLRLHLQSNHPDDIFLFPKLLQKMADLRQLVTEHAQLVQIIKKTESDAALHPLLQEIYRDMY
Sequence of Nuclear receptor subfamily 1 group I member 2 (Homo sapiens) (O75469 whole entry, looked up, the tested form may be a part): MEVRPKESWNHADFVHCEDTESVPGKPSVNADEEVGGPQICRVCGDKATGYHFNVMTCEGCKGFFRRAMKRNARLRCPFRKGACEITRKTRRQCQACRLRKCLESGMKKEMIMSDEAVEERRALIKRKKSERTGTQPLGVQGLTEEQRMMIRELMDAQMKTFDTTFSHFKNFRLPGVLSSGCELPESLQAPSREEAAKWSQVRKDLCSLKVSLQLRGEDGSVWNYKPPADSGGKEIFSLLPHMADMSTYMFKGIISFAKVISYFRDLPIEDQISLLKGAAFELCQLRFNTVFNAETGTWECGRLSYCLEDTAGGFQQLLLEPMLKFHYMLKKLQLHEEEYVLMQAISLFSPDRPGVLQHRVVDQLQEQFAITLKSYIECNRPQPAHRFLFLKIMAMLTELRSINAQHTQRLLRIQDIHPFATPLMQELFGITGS
Sequence of human Peroxisome Proliferator-activated Receptor delta (PPARd), PPARD (gene 5467) (Q03181 whole entry, looked up, the tested form may be a part): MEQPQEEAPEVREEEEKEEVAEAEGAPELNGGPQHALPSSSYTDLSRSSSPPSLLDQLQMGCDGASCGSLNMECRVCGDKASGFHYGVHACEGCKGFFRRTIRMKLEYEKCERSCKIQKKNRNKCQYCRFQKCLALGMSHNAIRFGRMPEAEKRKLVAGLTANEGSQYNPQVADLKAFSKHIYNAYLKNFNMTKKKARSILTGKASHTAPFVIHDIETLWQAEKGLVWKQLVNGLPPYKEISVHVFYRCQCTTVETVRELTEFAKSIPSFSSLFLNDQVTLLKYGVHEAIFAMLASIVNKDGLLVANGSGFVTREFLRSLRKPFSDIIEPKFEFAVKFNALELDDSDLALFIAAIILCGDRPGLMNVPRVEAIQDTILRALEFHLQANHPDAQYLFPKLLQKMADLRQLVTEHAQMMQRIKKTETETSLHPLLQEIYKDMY
Sequence of human RAR-related Orphan Receptor beta (RORb), RORB (gene 6096) (Q92753 whole entry, looked up, the tested form may be a part): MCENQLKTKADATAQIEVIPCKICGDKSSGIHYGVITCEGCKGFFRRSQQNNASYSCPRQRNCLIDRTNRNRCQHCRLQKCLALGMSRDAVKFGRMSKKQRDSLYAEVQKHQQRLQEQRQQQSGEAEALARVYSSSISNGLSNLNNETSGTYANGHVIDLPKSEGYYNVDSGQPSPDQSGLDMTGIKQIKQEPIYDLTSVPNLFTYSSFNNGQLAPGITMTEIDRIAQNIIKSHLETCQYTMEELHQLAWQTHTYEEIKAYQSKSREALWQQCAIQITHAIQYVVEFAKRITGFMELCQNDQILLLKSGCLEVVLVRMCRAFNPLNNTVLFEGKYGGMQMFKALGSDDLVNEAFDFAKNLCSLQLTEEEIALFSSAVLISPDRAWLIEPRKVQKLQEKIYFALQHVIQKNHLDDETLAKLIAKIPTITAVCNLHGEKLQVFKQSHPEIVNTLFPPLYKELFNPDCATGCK
Sequence of Retinoic acid receptor alpha (Homo sapiens) (P10276 whole entry, looked up, the tested form may be a part): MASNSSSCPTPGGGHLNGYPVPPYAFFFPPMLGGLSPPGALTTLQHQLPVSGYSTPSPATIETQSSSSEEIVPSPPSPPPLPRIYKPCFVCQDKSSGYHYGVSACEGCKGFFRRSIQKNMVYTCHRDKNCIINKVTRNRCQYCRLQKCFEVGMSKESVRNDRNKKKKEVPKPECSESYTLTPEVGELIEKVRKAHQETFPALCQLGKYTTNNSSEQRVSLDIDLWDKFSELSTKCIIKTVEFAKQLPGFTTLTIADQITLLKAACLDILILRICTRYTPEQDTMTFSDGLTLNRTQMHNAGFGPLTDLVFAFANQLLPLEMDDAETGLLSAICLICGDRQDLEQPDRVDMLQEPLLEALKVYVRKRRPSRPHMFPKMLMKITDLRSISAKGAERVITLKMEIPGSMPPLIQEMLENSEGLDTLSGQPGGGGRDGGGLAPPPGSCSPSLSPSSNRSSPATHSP

One may read the AC50 as the concentration at which the activity in the assay is half-maximal. In the case of `O=C(O)C(F)(F)C(F)(F)C(F)(F)C(F)(F)C(F)(F)C(F)(F)F`, the call in [1], in assay [2], in [3], in assay [4], in assay [5] and in assay [6] was inactive. Moreover, the outcome in assay [7], in assay [8], in assay [9], in assay [11], in assay [12] and in [13] was inactive. Moreover, the result in assay [14], in assay [15], in [16], in assay [17], in [18] and in [19] was inactive. Also, the call in assay [20] was inactive. Besides, the AC50 is 212 µM (active) and 219 µM (active) in assay [3]; 18.2 µM (active) and 20.7 µM (active) in assay [10]; 65.4 µM (active) and 72.5 µM (active) in assay [15].
With `Oc1c(I)cc(I)cc1I`, the result in assay [1], in assay [2], in assay [3], in assay [5], in assay [6] and in assay [11] was inactive. Moreover, the result in assay [12] and in assay [20] was inactive. The AC50 in [4] is 34.5 µM (active); in assay [7], 10.5 µM (active); in assay [8], 15.5 µM (active); in [9] it was 20 µM (active); in [10], 16.6 µM (active); in assay [14], 11.4 µM (active). Further, the AC50 in assay [15] was 9.7 µM (active); in [16], 6.69 µM (active).
For `CC(C)(c1ccccc1)c1ccc(O)c(C(C)(C)c2ccccc2)c1`, the outcome in assay [1], in assay [5], in assay [11], in assay [13] and in [20] was inactive. In addition, the AC50 is 8.81 µM (active) in [2]; 7.97 µM (active) in assay [3]; 1.76 µM (active) in assay [4]; 11.7 µM (active) in assay [6]; 9.74 µM (active) in assay [7]; 9.15 µM (active) in [8]. The AC50 in assay [9] is 9.16 µM (active); in [12], 11.1 µM (active); in assay [14], 6.91 µM (active); in assay [16] it was 0.148 µM (active).
